PubChem BioAssay (NCATS)
Where “and” joins values, the source holds several entries; their conditions need not be identical. Equal values may be shown once. Records with an inconclusive call do not appear. Calls of active or inactive are those of the source. The call rests on the fitted dose curve.
Potency means the concentration at half of the fitted maximal effect.

Test: Primary qHTS to identify inhibitors of SARS-CoV-2 cell entry (AID 1645846); further: nearly all actives have a fitted effect of over 45% in size
Conditions: SARS-CoV-2 pseudovirus cell entry assay, luminescence; activity change, negative = inhibition: at 57.1 µM (top of the series) unless noted; series mostly up to 57.1 µM
How it was run: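 Luminescence readout (Bright-Glo luciferase) 48 h after pseudoparticle addition. HEK293-ACE2 cells, 1500/well; compound pre-incubation 1 h; Normalized to spike PP and bald PP.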
With `CCOC(=O)[C@H](CCc1ccccc1)N[C@@H](C)C(=O)N1Cc2cc(OC)c(OC)cc2C[C@H]1C(=O)O` the activity change, negative = inhibition was -29.2%. With `C[C@@H]1C[C@H]2[C@@H]3CCC4=CC(=O)C=C[C@]4(C)[C@@]3(F)[C@@H](O)C[C@]2(C)[C@@]1(O)C(=O)CO` the Potency was “inactive”. With `C1N2CN3CN1CN(C2)C3` the Potency was “inactive”. With `N[C@@H](C(=O)N[C@@H]1C(=O)N2C(C(=O)O)=C(Cl)CS[C@H]12)c1ccccc1` the outcome was “inactive [at 11.3 µM]”. In the case of `CN(C)CCOC(C)(c1ccccc1)c1ccccn1` (stereo not given), the activity change, negative = inhibition is reported as 2.27%. For `O=P(O)(O)C(O)(Cc1cccnc1)P(=O)(O)O`, the activity change, negative = inhibition was 4.27% and -14.8%. For `N=C(N)c1ccc(OCCCCCOc2ccc(C(=N)N)cc2)cc1`, the Potency was 15.8 µM (active). In the case of `CCCNC(=O)NS(=O)(=O)c1ccc(Cl)cc1`, the Potency is reported as “inactive”. For `O=C(c1ccccc1)c1ccc2n1CCC2C(=O)O` (stereo not given), the Potency was “inactive”. In the case of `CCCN1C[C@H](CSC)C[C@@H]2c3cccc4[nH]cc(c34)C[C@H]21`, the activity change, negative = inhibition is reported as -12.6%. `CC[C@@H]([C@H](C)O)n1ncn(-c2ccc(N3CCN(c4ccc(OC[C@@H]5CO[C@@](Cn6cncn6)(c6ccc(F)cc6F)C5)cc4)CC3)cc2)c1=O` showed an activity change, negative = inhibition of -23.1%. In the case of `Cc1cccc(Nc2ccncc2S(=O)(=O)NC(=O)NC(C)C)c1`, the Potency is reported as “inactive”. With `Cc1cn([C@H]2C=C[C@@H](CO)O2)c(=O)[nH]c1=O` the activity change, negative = inhibition was -21.1%. For `NNCCc1ccccc1`, the Potency was “inactive”. For `Cc1cnc(C(=O)NCCc2ccc(S(=O)(=O)NC(=O)NC3CCCCC3)cc2)cn1`, the activity change, negative = inhibition was 3.67%. `Cn1ccc2cc3c(cc21)CCN3C(=O)Nc1cccnc1` gave an activity change, negative = inhibition of -18.3%. Work on `CNCC[C@@H](Oc1ccccc1C)c1ccccc1` yielded an activity change, negative = inhibition of -15.9%. For `Cc1ccc2c(n1)Oc1ccc(C(C)C(=O)OCC(=O)N(C)C)cc1C2` (stereo not given), the Potency was “inactive”. In the case of `O=C(c1ccc(OCCN2CCCCC2)cc1)c1c(-c2ccc(O)cc2)sc2cc(O)ccc12`, the Potency is reported as 31.6 µM (active). In the case of `CCC(C)(C)C(=O)O[C@H]1C[C@@H](C)C=C2C=C[C@H](C)[C@H](CC[C@@H]3C[C@@H](O)CC(=O)O3)[C@H]21`, the Potency is reported as “inactive”.
